Data published in PubChem BioAssay.
Results filed as inconclusive are left out. Calls of active or inactive are those of the source.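 The calls were made as follows, unless noted: active = growth inhibition above 25% in both replicates, a cutoff set 3 SD above the mean; inconclusive = above 25% in only one replicate; inactive = the rest.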

Tests used:
[1] = reducers of endogenous Her2 protein level, primary screen, SKBR3 breast tumor cells, AlphaScreen, ATP viability (AID 461;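 active = Her2 level under about 52% in both replicate screens, with viability over 70% of control, limit read from the data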;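 as to Her2 level: lower value means less Her2 protein in the cells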;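 as to viability: percent of carrier control wells set as 100% viability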); conditions: 18-24 h, measured here: SKBR3 viability, ATP luminescence, at 10 µM
[2] = molecular target: Receptor tyrosine-protein kinase erbB-2 (Homo sapiens) (UniProt P04626); assay: as above; conditions: 18-24 h, at 10 µM, stronger effect = lower value
Sequence of Receptor tyrosine-protein kinase erbB-2 (Homo sapiens) (P04626 whole entry, looked up): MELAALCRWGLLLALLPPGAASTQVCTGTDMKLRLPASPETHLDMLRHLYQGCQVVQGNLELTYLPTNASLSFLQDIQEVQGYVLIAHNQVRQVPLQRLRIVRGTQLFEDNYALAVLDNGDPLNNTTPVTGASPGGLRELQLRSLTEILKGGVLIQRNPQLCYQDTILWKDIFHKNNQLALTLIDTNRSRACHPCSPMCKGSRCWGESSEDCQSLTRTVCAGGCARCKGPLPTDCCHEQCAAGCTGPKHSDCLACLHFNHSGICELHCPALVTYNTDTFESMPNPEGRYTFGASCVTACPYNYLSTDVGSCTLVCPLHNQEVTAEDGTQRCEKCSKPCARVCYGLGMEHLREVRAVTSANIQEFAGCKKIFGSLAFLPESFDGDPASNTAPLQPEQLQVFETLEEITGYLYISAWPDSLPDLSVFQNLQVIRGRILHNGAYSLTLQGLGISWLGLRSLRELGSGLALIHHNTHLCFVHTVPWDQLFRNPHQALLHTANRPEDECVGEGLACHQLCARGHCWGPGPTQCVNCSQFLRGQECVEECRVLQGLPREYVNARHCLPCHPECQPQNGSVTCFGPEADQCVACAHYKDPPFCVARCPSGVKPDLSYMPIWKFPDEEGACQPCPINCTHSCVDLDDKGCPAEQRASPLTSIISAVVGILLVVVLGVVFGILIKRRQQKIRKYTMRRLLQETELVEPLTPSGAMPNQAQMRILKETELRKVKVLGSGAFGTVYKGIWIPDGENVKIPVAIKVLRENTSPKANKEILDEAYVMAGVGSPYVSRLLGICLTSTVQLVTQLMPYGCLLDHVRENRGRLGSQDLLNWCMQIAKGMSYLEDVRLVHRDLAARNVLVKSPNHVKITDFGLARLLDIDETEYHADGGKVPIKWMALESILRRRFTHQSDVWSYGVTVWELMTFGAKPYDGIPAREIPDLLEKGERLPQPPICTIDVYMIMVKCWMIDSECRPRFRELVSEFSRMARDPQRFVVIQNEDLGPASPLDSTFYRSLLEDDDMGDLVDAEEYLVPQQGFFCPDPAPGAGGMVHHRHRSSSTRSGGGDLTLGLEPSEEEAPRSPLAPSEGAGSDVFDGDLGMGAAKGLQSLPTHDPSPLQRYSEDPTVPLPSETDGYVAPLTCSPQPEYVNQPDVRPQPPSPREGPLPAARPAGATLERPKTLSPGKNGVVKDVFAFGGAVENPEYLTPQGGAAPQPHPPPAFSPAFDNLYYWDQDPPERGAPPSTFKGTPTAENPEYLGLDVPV

[3] = SK-BR-3 cell growth inhibitors, pilot screen, 24 h, human (AID 572;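 active = viability at or below 10% of carrier control in both of two separate runs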;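 also: compound exposure lasted between 18 and 24 h rather than exactly 24 h; 100% = carrier-treated control wells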); conditions: SK-BR-3 viability, CellTiter-Glo luminescence, at 10 µM, stronger effect = lower value
[4] = HUVEC growth inhibition – cell-based, human, primary screen (AID 575;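 active = viability at or below 30% in both replicate assays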;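 also: 100% = median of untreated cell wells with 0.1% DMSO on each plate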); conditions: HUVEC proliferation, CellTiter-Glo luminescence, 72 h; at 10 µM; stronger effect = lower value
[5] = growth inhibitors of H69AR lung tumor, primary screen, human, duplicate replicates (AID 580;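 active = viability at or under a set limit in both replicates, limit being median viability minus 3 SD, cut at about 48% in these data, passing the limit was not always enough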;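 also: 100% = mean luminescence of untreated wells and 0% = no signal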); conditions: H69AR lung tumor cells viability, ATP luminescence, 72 h; at 10 µM; stronger effect = lower value
[6] = reversal of MRP1-mediated doxorubicin resistance, pilot screen, H69AR cells, doxorubicin co-treatment (AID 601;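 active = viability loss from added drug above about 55%, and viability with drug at most 40%, in both replicates, limit read from the data, passing the limit was not always enough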); conditions: CellTiter-Glo, 72 h, at 10 µM; for differential viability (reversal): stronger effect = higher value
[7] = 384-well plate pilot, post-Golgi transport modulator project, inhibition of yeast transport mutant growth (AID 636; in the data active = inhibition above about 31%); conditions: absorbance 615 nm, about 18 h, stronger effect = higher value
[8] = growth suppression of yeast trafficking mutant, preliminary HTS, modulators of trafficking downstream of Golgi apparatus project, 1536-format plate, OD 615 nm (AID 637; in the data active = inhibition above about 30%); conditions: yeast transport mutant growth, absorbance 615 nm, 18 h; stronger effect = higher value
[9] = OD615 S. cerevisiae growth inhibition, permissive medium, pilot counter-assay, permissive growth control for S. cerevisiae lifespan shortening project (AID 705); conditions: OD615, 24 h, at 10 µM, stronger effect = higher value
[10] = Restrictive medium S. cerevisiae growth inhibition, OD615, pilot screen of yeast lifespan reduction project, restrictive growth control (AID 706;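 active = growth inhibition above a set limit, 3 SD over mean compound inhibition, in both replicates, cut at about 43% in these data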;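 also: modified DeaD lifespan yeast strain shifted to restrictive glucose medium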); conditions: OD615, 48 h, at 10 µM, stronger effect = higher value
[11] = viability gain of MRP-1-high H69AR cells under doxorubicin, pilot screen, MRP-1 activator project, CellTiter-Glo, duplicate (AID 807;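 active = viability increase at or above a cutoff of the median across tested compounds plus 3 SD, cut at about 8.5% in these data, passing the limit was not always enough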;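 also: compound pretreatment 18-22 h then 72 h combined with doxorubicin; 0% = doxorubicin alone and 100% = vehicle without doxorubicin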); conditions: H69AR viability with doxorubicin, CellTiter-Glo luminescence; at 10 µM; stronger effect = higher value
[12] = growth suppression of beta-catenin knockout HCT116, pilot screen, human colon tumor cells (AID 823;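 active = cell viability at or below a set limit in both duplicate runs, the limit being the all-compound median minus 4 SD, cut at about 23% in these data, passing the limit was not always enough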;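 also: 0% = wells killed by 20 µM Hyamine and 100% = untreated DMSO cell wells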); conditions: CellTiter-Glo, 60 h, at 10 µM, stronger effect = lower value
[13] = growth suppression of PTEN-deleted HCT116, pilot screen, cell-based, HCT116 clonal line, CellTiter-Glo (AID 824;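 active = viability at or below 27.92% in each of two runs, the all-compound median minus 4 SD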;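 also: 0% = 20 µM Hyamine control and 100% = vehicle cell control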); conditions: 60 h, at 10 µM, stronger effect = lower value
[14] = inhibitors of the yeast RAM network, pilot screen, dse1pr::URA3 reporter, 5-FOA selection (AID 869;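 active = inhibition over a set limit, the all-compound mean plus 3 SD, in both replicate runs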;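 also: 0% = DMSO wells with no growth and 100% = 10 µM 1-NA-PP1 with full growth; RAM network block rescues cells from 5-FOA so hits raise OD615 growth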); conditions: S. cerevisiae dse1pr::URA3 5-FOA growth, OD615, 2 d; at 10 µM; stronger effect = higher value; strain carries analog-sensitive mutant Cbk1 kinase
[15] = RAM signaling pathway blockade in yeast – S. cerevisiae, Pdr1DBD-CYC8 efflux-inhibited sensitized strain, primary screen (AID 1298;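 active = RAM network inhibition above 8.4% in each of two replicates, 3 SD over the compound average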;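 also: 0% = DMSO untreated cells without growth and 100% = 10 µM 1-NA-PP1 full growth; higher means more yeast growth rescued from 5-FOA killing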); conditions: S. cerevisiae cbk1-as DSE1-URA3 strain, 5-FOA growth OD615, 2 d; at 50 µM; stronger effect = higher value
[16] = H69AR cells + 2 uM doxorubicin, measured here: viability with 2 uM doxorubicin, stronger effect = lower value
[17] = H69AR cells, compound alone cytotoxicity

SMILES | viability [1] [%] | Her2 level [2] | viability [3] | viability [4] | viability [5] | differential viability (reversal) ([6]; H69AR cells + 2 uM doxorubicin) | viability [6, 16] [%] | viability [6, 17] [%] | inhibition [7] | inhibition [8] | growth inhibition [9] | growth inhibition [10] | viability increase [11] | viability [12] | viability [13] | inhibition [14] | RAM network inhibition [15]
CCN(CC)CCN1C(=O)c2oc3ccc(F)cc3c(=O)c2C1c1ccncc1 (stereo not given) | 89.5 | 96.5% (inactive) | 89.5% (inactive) | 95.6% (inactive) | 87.5% (inactive) | 4.02% (inactive) | 83.5 | 87.5 | -3.2% (inactive) | -8.67% (inactive) | -0.15% (inactive) | -0.92% (inactive) | 0.69% (inactive) | 96.4% (inactive) | 95.9% (inactive) | 0.78% (inactive) | 2.14% (inactive)
COc1ccc(-c2[nH]c(-c3cccc(OC)c3)nc2SCC(=O)NCc2ccco2)cc1 | 95.5 | 85.5% (inactive) | 95.5% (inactive) | 62.5% (inactive) | 71% (inactive) | -2.42% (inactive) | 73.4 | 71 | -2.67% (inactive) | -0.33% (inactive) | -9.19% (inactive) | 1.65% (inactive) | -4.56% (inactive) | 93.3% (inactive) | 90.3% (inactive) | 1.09% (inactive) | 11.2% (inactive)
O=C(O)COc1ccc(S(=O)(=O)NCCc2ccccc2)cc1 | 105 | 103% (inactive) | 105% (inactive) | 115% (inactive) | 106% (inactive) | 27.5% (inactive) | 78.8 | 106 | -6.4% (inactive) | 2.62% (inactive) | -6.59% (inactive) | 10.2% (inactive) | -0.3% (inactive) | 108% (inactive) | 96.2% (inactive) | 1.84% (inactive) | -2.61% (inactive)
CCCCc1cc(=O)oc2cc(OCC(=O)N(CC)CC)c(Cl)cc12 | 98 | 112% (inactive) | 98% (inactive) | 77.9% (inactive) | 79% (inactive) | -17.3% (inactive) | 96.3 | 79 | -4% (inactive) | -1.17% (inactive) | -1.69% (inactive) | 2.79% (inactive) | -1.39% (inactive) | 93.5% (inactive) | 89.6% (inactive) | -0.34% (inactive) | 5.28% (inactive)
CCOC(=O)Cn1ncc(-c2ccccc2)c1N | 101 | 72% (inactive) | 101% (inactive) | 102% (inactive) | 93% (inactive) | 7.02% (inactive) | 86 | 93 | -7.95% (inactive) | -1.43% (inactive) | 2.3% (inactive) | -2.13% (inactive) | 0.83% (inactive) | 100% (inactive) | 94.5% (inactive) | 1.83% (inactive) | 2.21% (inactive)
